# Measured values from paper PMC7862700, “An all-to-all approach to the identification of sequence-specific readers for epigenetic DNA modifications on cytosine”.
# What was measured:
# Assay in all cases: DAPPL (digital affinity profiling via proximity ligation, sequencing); 10 mM Tris-HCl pH 7.5, 50 mM NaCl, 1 mM DTT, 4% glycerol, room temperature, 30 min; GST-TFs on glutathione beads, 16-mer random dsDNA library, 0.1% formaldehyde crosslink after washing; high values mean tight binding
# FEV = biological target: T1, FEV (Homo sapiens, UniProt Q99581 1-238); settings: protein: recombinant; tags: N-terminal GST; dsDNA, one strand shown
# T1 sequence: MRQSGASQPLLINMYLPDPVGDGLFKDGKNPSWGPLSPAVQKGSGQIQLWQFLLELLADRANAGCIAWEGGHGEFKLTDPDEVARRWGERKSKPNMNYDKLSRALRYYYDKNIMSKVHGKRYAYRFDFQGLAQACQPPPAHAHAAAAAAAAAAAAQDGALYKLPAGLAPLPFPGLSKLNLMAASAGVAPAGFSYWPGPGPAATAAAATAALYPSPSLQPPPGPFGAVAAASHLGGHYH
# Method in brief: (§1)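 Binding signal is each hexamer's read frequency for a factor divided by its frequency in the tag-only sample. The factors were GST-fused human transcription factors from yeast, captured on glutathione beads, DNA-barcoded and pooled with that sample. Pools were incubated with 200 nmole of a random double-stranded 16-mer DNA library in Tris/NaCl/DTT/glycerol buffer at room temperature for 30 min, then washed, crosslinked with 0.1% formaldehyde, proximity-ligated with BsaI/T4 ligase (1 h, 37 °C), PCR-amplified and sequenced on an Illumina NextSeq500.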
# ETV5 = ETV5 (Homo sapiens, UniProt P41161 1-510); settings: protein: recombinant; tags: N-terminal GST; dsDNA, one strand shown
# Method in brief: as §1
# HSF1 = HSF1 (Homo sapiens, UniProt Q00613 1-529); settings: protein: recombinant; tags: N-terminal GST; chain copies: 3; dsDNA, one strand shown
# Method in brief: as §1
# SPIC = biological target: T2, SPIC (Homo sapiens, UniProt Q8N5J4 1-248); settings: protein: recombinant; tags: N-terminal GST; dsDNA, one strand shown
# T2 sequence: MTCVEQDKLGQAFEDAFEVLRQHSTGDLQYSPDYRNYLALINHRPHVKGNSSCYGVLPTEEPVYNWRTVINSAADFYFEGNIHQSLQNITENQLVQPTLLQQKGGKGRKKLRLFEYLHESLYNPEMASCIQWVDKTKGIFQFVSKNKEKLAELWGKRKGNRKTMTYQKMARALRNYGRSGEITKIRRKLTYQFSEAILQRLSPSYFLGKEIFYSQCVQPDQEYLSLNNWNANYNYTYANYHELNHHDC
# Method in brief: as §1
# ELF4 = ELF4 (Homo sapiens, UniProt Q99607 1-663); settings: protein: recombinant; tags: N-terminal GST; dsDNA, one strand shown
# Method in brief: as §1
# ELK4 = biological target: T3, ELK4 (Homo sapiens, UniProt P28324-2 1-405); settings: protein: recombinant; tags: N-terminal GST; dsDNA, one strand shown
# T3 sequence: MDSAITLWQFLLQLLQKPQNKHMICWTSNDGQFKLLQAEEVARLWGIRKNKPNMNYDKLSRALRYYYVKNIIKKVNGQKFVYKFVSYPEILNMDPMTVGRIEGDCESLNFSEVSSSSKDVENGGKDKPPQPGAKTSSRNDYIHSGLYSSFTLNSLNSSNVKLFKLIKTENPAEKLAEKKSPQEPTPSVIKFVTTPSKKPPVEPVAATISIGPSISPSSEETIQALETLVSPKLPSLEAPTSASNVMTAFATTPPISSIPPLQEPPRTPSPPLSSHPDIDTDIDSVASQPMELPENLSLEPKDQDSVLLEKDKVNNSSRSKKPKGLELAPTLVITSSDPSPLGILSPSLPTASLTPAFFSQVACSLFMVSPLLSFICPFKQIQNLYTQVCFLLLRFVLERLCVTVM
# Method in brief: as §1
# ETV2 = biological target: T4, ETV2 (Homo sapiens, UniProt O00321 1-342); settings: protein: recombinant; tags: N-terminal GST; dsDNA, one strand shown
# T4 sequence: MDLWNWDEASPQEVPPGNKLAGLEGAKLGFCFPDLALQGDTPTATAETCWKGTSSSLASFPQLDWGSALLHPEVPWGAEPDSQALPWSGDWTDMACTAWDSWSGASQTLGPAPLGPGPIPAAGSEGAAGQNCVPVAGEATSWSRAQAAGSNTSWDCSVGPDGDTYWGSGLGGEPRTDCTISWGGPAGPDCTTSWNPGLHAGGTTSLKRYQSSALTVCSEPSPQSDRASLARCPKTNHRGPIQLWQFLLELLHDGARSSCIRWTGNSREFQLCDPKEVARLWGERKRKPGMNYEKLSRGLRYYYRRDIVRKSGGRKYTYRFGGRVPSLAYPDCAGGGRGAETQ
# Method in brief: as §1
# ELF3 = biological target: T5, ELF3 (Homo sapiens, UniProt P78545 1-371); settings: protein: recombinant; tags: N-terminal GST; dsDNA, one strand shown
# T5 sequence: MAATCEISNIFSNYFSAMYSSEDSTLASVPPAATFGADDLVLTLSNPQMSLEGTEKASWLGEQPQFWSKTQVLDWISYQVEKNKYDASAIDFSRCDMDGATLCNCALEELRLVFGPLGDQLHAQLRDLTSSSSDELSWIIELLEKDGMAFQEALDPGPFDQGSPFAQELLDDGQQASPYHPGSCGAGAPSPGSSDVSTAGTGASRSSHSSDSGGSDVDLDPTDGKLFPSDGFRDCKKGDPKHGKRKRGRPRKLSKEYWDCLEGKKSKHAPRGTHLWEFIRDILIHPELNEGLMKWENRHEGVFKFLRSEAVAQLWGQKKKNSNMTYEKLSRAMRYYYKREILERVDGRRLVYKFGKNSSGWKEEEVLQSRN
# Method in brief: as §1
# CRX = CRX (Homo sapiens, UniProt O43186 1-299); settings: protein: recombinant; tags: N-terminal GST; dsDNA, one strand shown
# Method in brief: as §1
# ETV1 = ETV1 (Homo sapiens, UniProt P50549 1-477); settings: protein: recombinant; tags: N-terminal GST; dsDNA, one strand shown
# Method in brief: as §1
# ERF = biological target: T6, ERF (Homo sapiens, UniProt P50548 1-548); settings: protein: recombinant; tags: N-terminal GST; dsDNA, one strand shown
# T6 sequence: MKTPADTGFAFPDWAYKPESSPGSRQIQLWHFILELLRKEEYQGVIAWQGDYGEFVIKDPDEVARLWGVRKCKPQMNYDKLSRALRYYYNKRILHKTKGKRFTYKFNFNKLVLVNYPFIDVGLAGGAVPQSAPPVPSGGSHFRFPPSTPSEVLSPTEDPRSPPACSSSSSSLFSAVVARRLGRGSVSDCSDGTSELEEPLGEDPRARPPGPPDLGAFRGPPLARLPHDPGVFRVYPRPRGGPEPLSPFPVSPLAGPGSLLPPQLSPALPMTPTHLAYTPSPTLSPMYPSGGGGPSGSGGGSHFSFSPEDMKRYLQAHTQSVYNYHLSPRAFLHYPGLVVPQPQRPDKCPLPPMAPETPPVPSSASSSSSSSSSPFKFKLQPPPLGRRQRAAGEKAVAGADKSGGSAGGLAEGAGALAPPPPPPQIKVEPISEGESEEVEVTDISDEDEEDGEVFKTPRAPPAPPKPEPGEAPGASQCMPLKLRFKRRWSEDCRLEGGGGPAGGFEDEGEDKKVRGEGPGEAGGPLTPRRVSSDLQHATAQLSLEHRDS
# Method in brief: as §1
# ETV3L = biological target: T7, ETV3L (Homo sapiens, UniProt Q6ZN32 1-361); settings: protein: recombinant; tags: N-terminal GST; dsDNA, one strand shown
# T7 sequence: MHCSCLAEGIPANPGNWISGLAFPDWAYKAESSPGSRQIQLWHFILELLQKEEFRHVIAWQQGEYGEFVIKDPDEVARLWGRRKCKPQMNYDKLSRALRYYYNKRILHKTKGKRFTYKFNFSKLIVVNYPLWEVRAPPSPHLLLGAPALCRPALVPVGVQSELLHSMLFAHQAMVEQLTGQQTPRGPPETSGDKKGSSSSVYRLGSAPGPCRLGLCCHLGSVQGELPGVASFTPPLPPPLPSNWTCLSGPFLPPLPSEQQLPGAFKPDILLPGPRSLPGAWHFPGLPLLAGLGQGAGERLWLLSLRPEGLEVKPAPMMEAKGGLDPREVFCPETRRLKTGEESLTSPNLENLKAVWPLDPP
# Method in brief: as §1
# ETS2 = biological target: T8, ETS2 (Homo sapiens, UniProt P15036 1-469); settings: protein: recombinant; tags: N-terminal GST; dsDNA, one strand shown
# T8 sequence: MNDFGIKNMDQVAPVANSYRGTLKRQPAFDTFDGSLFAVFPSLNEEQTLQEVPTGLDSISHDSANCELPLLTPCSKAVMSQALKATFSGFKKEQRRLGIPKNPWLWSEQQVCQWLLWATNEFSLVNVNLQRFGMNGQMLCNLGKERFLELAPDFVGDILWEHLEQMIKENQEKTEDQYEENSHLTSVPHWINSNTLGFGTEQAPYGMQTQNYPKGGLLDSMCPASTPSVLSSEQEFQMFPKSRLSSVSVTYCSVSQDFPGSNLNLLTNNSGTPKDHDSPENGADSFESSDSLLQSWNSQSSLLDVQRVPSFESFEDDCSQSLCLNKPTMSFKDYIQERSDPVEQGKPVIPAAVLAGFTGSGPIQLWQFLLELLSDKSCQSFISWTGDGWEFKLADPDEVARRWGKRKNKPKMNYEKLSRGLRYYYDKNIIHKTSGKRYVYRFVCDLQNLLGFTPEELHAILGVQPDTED
# Method in brief: as §1
# SPDEF = biological target: T9, SPDEF (Homo sapiens, UniProt O95238 1-335); settings: protein: recombinant; tags: N-terminal GST; dsDNA, one strand shown
# T9 sequence: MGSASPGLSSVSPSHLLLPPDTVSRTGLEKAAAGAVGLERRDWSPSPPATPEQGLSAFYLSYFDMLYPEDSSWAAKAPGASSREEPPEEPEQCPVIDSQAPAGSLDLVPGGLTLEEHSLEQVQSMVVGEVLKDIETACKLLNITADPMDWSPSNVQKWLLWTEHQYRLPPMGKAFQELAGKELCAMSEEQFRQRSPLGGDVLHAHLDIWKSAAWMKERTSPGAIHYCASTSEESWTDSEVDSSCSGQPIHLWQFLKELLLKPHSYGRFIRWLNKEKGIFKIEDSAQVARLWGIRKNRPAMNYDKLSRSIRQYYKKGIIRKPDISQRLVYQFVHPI
# Method in brief: as §1
# ETV7 = biological target: T10, ETV7 (Homo sapiens, UniProt Q9Y603 1-341); settings: protein: recombinant; tags: N-terminal GST; dsDNA, one strand shown
# T10 sequence: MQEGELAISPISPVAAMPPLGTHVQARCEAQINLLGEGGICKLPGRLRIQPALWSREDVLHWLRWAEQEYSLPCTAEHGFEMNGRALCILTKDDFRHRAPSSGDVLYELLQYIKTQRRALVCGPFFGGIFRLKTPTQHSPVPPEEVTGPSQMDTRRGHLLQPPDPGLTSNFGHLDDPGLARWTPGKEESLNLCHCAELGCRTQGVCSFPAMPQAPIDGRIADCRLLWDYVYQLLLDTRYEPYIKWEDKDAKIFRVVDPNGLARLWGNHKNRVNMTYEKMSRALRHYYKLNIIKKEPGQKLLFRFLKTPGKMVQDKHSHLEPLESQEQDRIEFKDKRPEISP
# Method in brief: as §1
# ELF5 = biological target: T11, ELF5 (Homo sapiens, UniProt Q9UKW6-2 1-255); settings: protein: recombinant; tags: N-terminal GST; dsDNA, one strand shown
# T11 sequence: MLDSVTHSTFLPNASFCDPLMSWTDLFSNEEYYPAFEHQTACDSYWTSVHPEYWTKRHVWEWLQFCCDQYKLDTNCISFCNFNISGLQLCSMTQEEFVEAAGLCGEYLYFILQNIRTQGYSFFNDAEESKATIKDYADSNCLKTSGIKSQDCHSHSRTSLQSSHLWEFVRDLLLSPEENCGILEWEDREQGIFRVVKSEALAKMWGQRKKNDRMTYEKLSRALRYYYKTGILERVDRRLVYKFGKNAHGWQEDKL
# Method in brief: as §1
# ETV3 = biological target: T12, ETV3 (Homo sapiens, UniProt P41162-2 1-143); settings: protein: recombinant; tags: N-terminal GST; dsDNA, one strand shown
# T12 sequence: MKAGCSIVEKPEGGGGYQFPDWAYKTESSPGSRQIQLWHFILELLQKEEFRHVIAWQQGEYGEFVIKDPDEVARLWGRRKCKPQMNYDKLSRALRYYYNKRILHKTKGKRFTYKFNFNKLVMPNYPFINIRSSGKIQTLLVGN
# Method in brief: as §1
# ETV6 = ETV6 (Homo sapiens, UniProt P41212 1-452); settings: protein: recombinant; tags: N-terminal GST; dsDNA, one strand shown
# Method in brief: as §1
# ETV6, sequence (P41212 whole entry): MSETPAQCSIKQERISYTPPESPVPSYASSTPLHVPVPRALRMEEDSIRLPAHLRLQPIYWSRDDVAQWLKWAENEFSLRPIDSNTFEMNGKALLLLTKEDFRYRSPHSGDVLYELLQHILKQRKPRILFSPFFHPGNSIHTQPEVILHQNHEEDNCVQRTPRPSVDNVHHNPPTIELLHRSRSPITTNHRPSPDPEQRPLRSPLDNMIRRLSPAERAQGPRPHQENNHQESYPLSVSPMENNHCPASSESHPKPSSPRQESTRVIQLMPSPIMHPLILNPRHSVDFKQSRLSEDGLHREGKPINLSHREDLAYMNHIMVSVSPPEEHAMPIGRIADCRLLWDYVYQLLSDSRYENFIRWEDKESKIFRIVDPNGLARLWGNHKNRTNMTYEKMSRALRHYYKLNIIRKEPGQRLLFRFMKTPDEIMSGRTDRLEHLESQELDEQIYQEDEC
# ETV5, sequence (P41161 whole entry): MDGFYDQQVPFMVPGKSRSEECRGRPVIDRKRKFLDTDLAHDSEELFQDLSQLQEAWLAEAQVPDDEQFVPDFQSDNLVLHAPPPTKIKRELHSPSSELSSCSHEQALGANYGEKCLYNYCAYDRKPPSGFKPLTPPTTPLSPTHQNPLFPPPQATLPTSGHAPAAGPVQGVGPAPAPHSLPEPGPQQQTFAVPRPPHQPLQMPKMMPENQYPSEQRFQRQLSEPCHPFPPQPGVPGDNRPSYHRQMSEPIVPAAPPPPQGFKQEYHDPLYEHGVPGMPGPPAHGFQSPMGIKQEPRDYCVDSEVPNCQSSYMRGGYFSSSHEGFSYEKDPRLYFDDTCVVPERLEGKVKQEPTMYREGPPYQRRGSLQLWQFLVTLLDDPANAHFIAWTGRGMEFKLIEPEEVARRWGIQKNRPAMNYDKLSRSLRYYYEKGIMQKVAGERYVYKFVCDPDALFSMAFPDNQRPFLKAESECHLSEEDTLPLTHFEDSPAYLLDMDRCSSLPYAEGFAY
# ELF4, sequence (Q99607 whole entry): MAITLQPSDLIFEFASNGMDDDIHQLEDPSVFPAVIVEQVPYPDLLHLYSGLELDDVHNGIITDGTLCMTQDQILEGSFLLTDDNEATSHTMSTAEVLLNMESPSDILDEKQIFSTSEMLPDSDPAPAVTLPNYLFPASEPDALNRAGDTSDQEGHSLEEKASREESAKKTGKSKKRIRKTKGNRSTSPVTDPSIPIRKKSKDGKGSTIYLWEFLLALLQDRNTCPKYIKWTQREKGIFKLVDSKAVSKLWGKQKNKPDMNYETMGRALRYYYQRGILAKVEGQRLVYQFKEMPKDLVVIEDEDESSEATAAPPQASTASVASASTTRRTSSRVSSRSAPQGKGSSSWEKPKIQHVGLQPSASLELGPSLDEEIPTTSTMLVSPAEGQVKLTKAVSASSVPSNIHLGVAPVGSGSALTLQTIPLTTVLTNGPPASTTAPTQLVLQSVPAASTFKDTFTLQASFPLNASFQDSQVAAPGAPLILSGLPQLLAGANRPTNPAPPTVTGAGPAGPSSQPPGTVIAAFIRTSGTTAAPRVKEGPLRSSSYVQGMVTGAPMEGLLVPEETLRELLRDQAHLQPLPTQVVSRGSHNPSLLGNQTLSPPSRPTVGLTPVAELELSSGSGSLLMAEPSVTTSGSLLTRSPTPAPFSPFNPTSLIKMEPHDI
# CRX, sequence (O43186 whole entry): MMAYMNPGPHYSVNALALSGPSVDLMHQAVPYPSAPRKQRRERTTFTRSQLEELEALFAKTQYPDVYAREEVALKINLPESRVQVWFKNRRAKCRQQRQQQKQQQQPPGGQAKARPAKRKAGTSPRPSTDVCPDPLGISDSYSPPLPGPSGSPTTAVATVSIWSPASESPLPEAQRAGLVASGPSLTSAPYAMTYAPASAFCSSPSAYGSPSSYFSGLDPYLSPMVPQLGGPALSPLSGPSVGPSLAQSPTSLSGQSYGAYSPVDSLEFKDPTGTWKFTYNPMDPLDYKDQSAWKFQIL
# HSF1, sequence (Q00613 whole entry): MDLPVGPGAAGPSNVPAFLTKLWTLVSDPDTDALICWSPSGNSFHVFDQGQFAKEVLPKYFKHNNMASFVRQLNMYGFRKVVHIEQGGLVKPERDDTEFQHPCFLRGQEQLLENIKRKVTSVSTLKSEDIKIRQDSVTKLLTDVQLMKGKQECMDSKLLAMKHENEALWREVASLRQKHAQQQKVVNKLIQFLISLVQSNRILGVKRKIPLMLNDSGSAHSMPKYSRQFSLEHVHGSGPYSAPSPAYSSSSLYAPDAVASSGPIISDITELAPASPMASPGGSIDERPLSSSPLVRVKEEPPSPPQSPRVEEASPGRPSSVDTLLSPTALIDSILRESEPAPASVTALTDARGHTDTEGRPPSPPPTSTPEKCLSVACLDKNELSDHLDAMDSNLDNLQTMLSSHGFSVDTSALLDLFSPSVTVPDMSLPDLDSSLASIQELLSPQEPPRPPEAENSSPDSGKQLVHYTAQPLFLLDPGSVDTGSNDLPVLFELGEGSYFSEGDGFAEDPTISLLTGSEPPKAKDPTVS
# ETV1, sequence (P50549 whole entry): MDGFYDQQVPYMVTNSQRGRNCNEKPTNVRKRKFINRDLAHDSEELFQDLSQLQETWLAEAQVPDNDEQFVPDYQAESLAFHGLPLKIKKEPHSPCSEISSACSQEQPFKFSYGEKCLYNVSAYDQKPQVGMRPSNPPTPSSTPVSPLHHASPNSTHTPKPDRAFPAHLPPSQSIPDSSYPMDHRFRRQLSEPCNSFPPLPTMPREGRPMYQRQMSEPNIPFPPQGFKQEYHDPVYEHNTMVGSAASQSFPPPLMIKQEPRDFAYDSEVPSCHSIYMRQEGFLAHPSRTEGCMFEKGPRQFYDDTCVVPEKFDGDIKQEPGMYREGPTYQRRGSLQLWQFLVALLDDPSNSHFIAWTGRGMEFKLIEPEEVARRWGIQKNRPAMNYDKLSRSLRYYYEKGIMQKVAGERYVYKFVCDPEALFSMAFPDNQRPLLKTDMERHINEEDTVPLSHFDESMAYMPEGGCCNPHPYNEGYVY
sequence,measurement,setting,value
CAATAT,binding signal,FEV,"1.25 fold enrichment (6-mer frequency, TF over GST control)"
same,binding signal,ETV5,"1.33 fold enrichment (6-mer frequency, TF over GST control)"
same,binding signal,HSF1,"1.11 fold enrichment (6-mer frequency, TF over GST control)"
same,binding signal,SPIC,"1.23 fold enrichment (6-mer frequency, TF over GST control)"
same,binding signal,ELF4,"1.28 fold enrichment (6-mer frequency, TF over GST control)"
same,binding signal,ELK4,"1.31 fold enrichment (6-mer frequency, TF over GST control)"
same,binding signal,ETV2,"1.29 fold enrichment (6-mer frequency, TF over GST control)"
same,binding signal,ELF3,"1.28 fold enrichment (6-mer frequency, TF over GST control)"
same,binding signal,CRX,"1.15 fold enrichment (6-mer frequency, TF over GST control)"
same,binding signal,ETV1,"1.27 fold enrichment (6-mer frequency, TF over GST control)"
same,binding signal,ERF,"1.28 fold enrichment (6-mer frequency, TF over GST control)"
same,binding signal,ETV3L,"1.26 fold enrichment (6-mer frequency, TF over GST control)"
same,binding signal,ETS2,"1.28 fold enrichment (6-mer frequency, TF over GST control)"
same,binding signal,SPDEF,"1.34 fold enrichment (6-mer frequency, TF over GST control)"
same,binding signal,ETV7,"1.27 fold enrichment (6-mer frequency, TF over GST control)"
same,binding signal,ELF5,"1.2 fold enrichment (6-mer frequency, TF over GST control)"
same,binding signal,ETV3,"1.33 fold enrichment (6-mer frequency, TF over GST control)"
same,binding signal,ETV6,"1.23 fold enrichment (6-mer frequency, TF over GST control)"
